PME-1 primary: PME-1 (human) inhibition. 0.53% of 320,000 active. recombinant PME-1, FP-Rh probe fluorescence polarization. inhibition, % at 5.9 µM;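 active = inhibition above the campaign mean of all compounds plus 3 SD, cut at about 26% in these data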;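 note: competitive labeling of PME-1 active site by serine hydrolase directed probe; inhibitors block probe labeling so polarization falls and inhibition rises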
PREPL inh: inhibitors of human prolyl oligopeptidase-like enzyme PREPL | Q4J6C6 | recombinant PREPL, fluorescence polarization activity-based probe | inhibition, % at 5.96 µM | 0.68% of 320,000 active; in the data active = inhibition above about 43%
LYPLA2 inh: counter-screen for PME1 inhibitors: inhibitors of human LYPLA2 | O95372 | inhibition, % at 5.9 µM | recombinant LYPLA2, FP-Rh probe fluorescence polarization | 0.38% of 320,000 active;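 active = inhibition above the screen-wide mean plus 3 SD, limit set per campaign, cut at about 26% in these data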
MEX-5 binding: C. elegans MEX-5 TCR-2 RNA binding activity; activity score (negative = inhibition of binding), % at 10 µM; 0.38% of 300,000 active; MEX-5/FITC-TCR2 RNA binding, fluorescence polarization; stronger effect = lower value; Q9XUB2; AID 1832;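 active = inhibition past about -25% in most replicates, and total fluorescence under double the plate's negative control median, limit read from the data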
Target sequence (Q9XUB2 whole entry, looked up): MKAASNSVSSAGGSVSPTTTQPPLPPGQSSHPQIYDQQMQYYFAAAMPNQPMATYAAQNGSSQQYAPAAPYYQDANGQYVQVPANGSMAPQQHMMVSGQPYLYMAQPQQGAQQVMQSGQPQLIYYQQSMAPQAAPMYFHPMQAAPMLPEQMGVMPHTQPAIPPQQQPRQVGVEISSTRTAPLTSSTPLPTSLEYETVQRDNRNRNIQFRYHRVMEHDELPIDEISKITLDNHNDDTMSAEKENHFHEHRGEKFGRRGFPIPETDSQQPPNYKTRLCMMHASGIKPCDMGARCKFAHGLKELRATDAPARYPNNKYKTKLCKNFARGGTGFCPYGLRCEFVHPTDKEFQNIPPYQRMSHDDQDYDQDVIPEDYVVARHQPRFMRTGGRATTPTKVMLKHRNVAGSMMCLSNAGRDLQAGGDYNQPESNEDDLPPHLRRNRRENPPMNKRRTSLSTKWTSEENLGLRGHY
LYPLA1 counter: blocks human lysophospholipase 1, a PME1 counter-screen | 0.16% of 320,000 active | inhibition, % at 5.9 µM | recombinant LYPLA1, FP-Rh probe fluorescence polarization | O75608;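 active = inhibition above the mean of all tested compounds plus 3 SD, set per campaign, cut at about 14% in these data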;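 note: inhibitors block serine hydrolase probe labeling of LYPLA1 so polarization falls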
Fam108B counter: Fam108B inhibition, counter-screen for RBBP9 inhibitors; inhibition, % at 9.51 µM; AID 1947; recombinant Fam108B, FP-Rh probe fluorescence polarization; 0.33% of 300,000 active;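 active = inhibition above the screen mean inhibition plus 3 SD, computed separately per campaign, cut at about 18% in these data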;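 note: inhibitors lower polarization as less probe binds the enzyme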
LYPLA2 conf: counter-screen for PME1 inhibitors: confirmation of human LYPLA2 inhibitors. shares compounds with LYPLA2 inh. recombinant LYPLA2, FP-Rh probe fluorescence polarization. inhibition, % at 5.9 µM. 72% of 1,100 active;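 active = mean inhibition across replicates above the hit cutoff set in the primary screen, cut at about 26% in these data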;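 note: blocked labeling of the enzyme by serine hydrolase FP-Rh probe lowers polarization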
LYPLA2 gel ABPP: inhibitors of human LYPLA2 | shares compounds with LYPLA2 inh | rhLYPLA2 in mouse brain proteome, gel ABPP FP-Rh | inhibition, % at 20 µM | 30% of 150 active | AID 652029;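 active = inhibition of LYPLA2 enzyme probe labeling above about 50%, limit read from the data; inactive = inhibition below that limit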;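 note: loss of FP-Rh probe labeling of the LYPLA2 gel band measured as band density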
Numbers stand for hits; . = inactive; / = not tested or not shown. Sampled rows, rich in hits. Any-hit rate of the full collection: about 1.6%.

SMILES | PME-1 primary | PREPL inh | LYPLA2 inh | MEX-5 binding | LYPLA1 counter | Fam108B counter | LYPLA2 conf | others
O=C(CNc1ccc(Br)cc1)Nc1ccc(S(=O)(=O)N2CCCC2)cc1 | . | . | 28.8 | / | . | / | .
CC(C)(C)c1ccc(C(=O)N2CCC(C(=O)NC3CCCCCC3)CC2)cc1 | . | . | 48 | . | . | . | 54 | LYPLA2 gel ABPP=.
COc1ccc(CNCc2cc3c(C(C)(C)C)nn(-c4ccccc4)c3[nH]c2=O)cc1 | . | . | . | . | . | . | /
S=C(NCCN1CCOCC1)Nc1ccc(Cl)cc1 | . | . | . | . | . | . | /
Cc1cc(-c2csc(N)n2)c(C)n1-c1ccc(Cl)c(Cl)c1 | . | . | . | . | . | . | /
COc1cccc(C(=O)NCC2CCN(c3ccc(S(=O)(=O)N4CCOCC4)cc3)CC2)c1 | . | . | 29.3 | -30.1 | . | . | .
O=C(O/N=C\c1ccc(N2CCCCC2)c([N+](=O)[O-])c1)c1cccc(Cl)c1 | . | . | . | . | . | . | /
Nc1nc(CSC(=S)N2CCN(c3ccccc3)CC2)nc(Nc2ccccc2)n1 | . | . | . | . | . | . | /
O=C(C[C@@H]1C/C=C\C[C@H](NC(=O)OCC2c3ccccc3-c3ccccc32)C(=O)OC[C@H]2CCCN2C1=O)N[C@@H](CO)Cc1ccccc1 | / | . | / | / | / | / | /
O=[N+]([O-])c1ccc(OCCN2CCNCC2)cc1 | . | . | 29 | . | . | . | 26
O=C(Nc1ccc(Cc2ccncc2)cc1)c1ccc(Cl)c([N+](=O)[O-])c1 | . | . | . | . | . | . | /
Cc1cccc(NC(=O)NNC(=O)c2nn(C)cc2Br)c1 | . | . | . | . | . | . | /
CSc1ccc(C(=O)C2CCCN(C(=O)c3cc4cc(F)ccc4[nH]3)C2)cc1 (stereo not drawn) | . | . | 36.4 | . | . | . | 40.6
O=C1N(Cc2cccnc2)C[C@@H]2C[C@@H](c3cccc(Oc4ccccc4)c3)N3CCC[C@@]123 | . | . | 27 | . | . | . | .
CC(=O)c1ccc(N2CCN(c3ccc(S(=O)(=O)NCCCN(C)C)cc3[N+](=O)[O-])CC2)cc1 | . | . | 26 | . | . | . | .
CCOC(=O)c1ccc(NC(=O)c2ccc3c(c2)C(=O)N(Cc2cccnc2)C3=O)cc1 | . | . | 41 | . | . | . | 47
O=C(C1CCC(CNS(=O)(=O)c2cccc3nsnc23)CC1)N1CC=C(c2ccccc2)CC1 (stereo not drawn) | . | . | 42.0 | . | . | . | 41.0
O=C(c1ccncc1)c1ccc(N2CCN(C3CC(=O)N(Cc4ccccc4)C3=O)CC2)cc1 (stereo not drawn) | . | . | 27.7 | . | . | . | .
CCOc1cc(CN2CCN(c3cccc(C(F)(F)F)c3)CC2)ccc1O | . | . | 28 | . | . | . | 29
CCn1ncc([N+](=O)[O-])c1C(=O)Nc1c(C)cccc1C | / | / | / | . | / | / | /
O=[N+]([O-])c1c(Nc2cccc(O)c2)cc(Cl)c2nonc12 | . | . | 47.5 | . | . | . | 51.2
Cc1ccc(NS(=O)(=O)c2cccc(C(=O)N3CCCCCCC3)c2)cc1 | . | . | . | . | . | . | /
O=S(=O)(NCc1ccc2c(c1)OCO2)c1c(F)cc(F)cc1Br | . | . | . | . | . | . | /
COc1ccc(N2CCN(c3ccnc4cc(Cl)ccc34)CC2)cc1 | . | . | 26.3 | . | . | . | .
CCOc1ccc(C(=O)C2CCN(C(=O)c3ccc([N+](=O)[O-])cc3)CC2)cc1 | . | . | 33 | . | . | . | 31
SMILES | PME-1 primary | PREPL inh | LYPLA2 inh | MEX-5 binding | LYPLA1 counter | Fam108B counter | LYPLA2 conf | others
CC(=O)c1ccc(N2CCN(C(=O)c3noc4c3CSc3ccccc3-4)CC2)cc1 | . | . | 44 | . | . | . | .
O=C(Nc1cccs1)Nc1c(F)c(F)c(F)c(F)c1F | . | . | 29 | . | . | . | 30
COc1ccc(C)cc1NC(=O)C1CCN(C(=O)c2ccc(C(C)(C)C)cc2)CC1 | . | . | 41 | . | . | . | 44
CCc1ccc(OCCOC(=O)Nc2ccccc2)cc1 | . | . | . | . | . | . | /
O=c1c2ccccc2ncn1CCCSc1ccc(Cl)cc1 | . | . | 34 | . | . | . | 29
O=C(c1ccc(OC2CCN(CCc3ccccc3)CC2)cc1)N1CCCC(CCCO)C1 (stereo not drawn) | . | . | 65 | . | . | . | 51 | LYPLA2 gel ABPP=.
O=C(c1ccc(CNc2c(N3CCOCC3)c(=O)c2=O)cc1)N1CC=C(c2ccccc2)CC1 | . | . | 44.2 | / | . | . | 40.6
CCC(C)NC(=O)Cc1c(C)c2cc3c(cc2oc1=O)OC(C)(C)CC3 (stereo not drawn) | . | . | . | . | . | . | /
C#CCOCCOCCOCCNc1nc(N2CCN(C(=O)CCCCCCCCCCNC(=O)[C@H](CCCCN)n3cc(CCCC(=O)O)nn3)CC2)nc(N2CCN(C(=O)CCCCCCCCCCNC(=O)[C@H](CCCCN)n3cc(CCCC(=O)O)nn3)CC2)n1 | . | . | . | . | . | . | /
CCC(C)c1ccccc1N1CC(C(=O)Nc2ccc(C)c(S(=O)(=O)N3CCOCC3)c2)CC1=O (stereo not drawn) | . | . | . | . | . | . | /
Cc1occc1C(=O)N1CCCC(N2CCN(c3cccc(C(F)(F)F)c3)CC2)C1 (stereo not drawn) | . | . | 28 | . | . | . | 28
Cc1ccc(C(=O)N2CCC(C(=O)Nc3cccc([N+](=O)[O-])c3)CC2)cc1 | . | . | 32 | . | . | . | .
O=C(O)C1CCCCC1C(=O)NC1CCCCC1 (stereo not drawn) | . | . | . | . | . | . | /
COc1ccc(OC)c(NC(=O)c2[nH]c(C)c(C(C)=O)c2C)c1 | . | . | . | . | . | . | /
CN(Cc1nc(-c2ccncc2)no1)S(=O)(=O)c1ccccc1 | . | . | . | . | . | . | /
Cc1ccc(Cl)cc1N1CCN(C(=O)CCCn2c(=O)c3cccn3c3cccnc32)CC1 | . | . | 38.4 | . | . | . | 33.7
CCC(=O)NC(=S)Nc1ccc(NC(=O)c2ccccc2[N+](=O)[O-])cc1 | . | . | . | . | . | . | /
O=[N+]([O-])c1ccccc1OCCCOc1cccc2cccnc12 | . | . | . | . | . | . | /
COc1ccc(C2C(C(=O)c3cccs3)=C(O)C(=O)N2c2cccc(C)n2)cc1 (stereo not drawn) | . | . | . | . | . | . | /
CC(=O)N1CCC2(CC1)C/C(=N\NC(=S)Nc1ccccc1F)c1cc(O)ccc1O2 | . | . | . | . | . | . | /
Cc1[nH]c2c(Cl)cccc2c1CCNC(=O)C1CCCCC1C(=O)OCC(F)(F)F (stereo not drawn) | . | . | . | . | . | . | /
COc1ccc(S(=O)(=O)NCc2ccc(C(=O)N3CCN(Cc4ccccc4)CC3)cc2)cc1 | . | . | 68.1 | . | . | . | 59.5 | LYPLA2 gel ABPP=.

Bioassay records (PubChem BioAssay)
